Among the data in PubChem BioAssay (Tox21) are Potency values, retold here.

Records with an inconclusive call do not appear. Where a call stands in place of a potency, no number is given. Calls of active or inactive are those of the source. The call rests on the fitted dose curve; in most records, active means well fitted cell-killing curve with a large enough effect in the repeat runs; inconclusive means weak or mixed curves, or effect the other way; inactive means flat fitted curve, though single readings scatter.

A short description of this test: qHTS assay to identify small molecule that activate the aryl hydrocarbon receptor (AhR) signaling pathway - cell viability counter screen (AID 743086).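 Further: HepG2 liver cells carrying the AhR DRE luciferase reporter; nearly all actives have a fitted effect of over 45% in size.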 Conditions: HepG2-AhR-luc viability, CellTiter-Fluor, 24 h; series mostly up to 70.3 µM. An outline of the steps:
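HepG2-AhR-luc (HG2L7.5c1) cells, 4000/well, were preincubated 5 h at 37C, exposed to compound in qHTS format for 24 hr at 37C, then given CellTiter-Fluor for 30 min; viability was read as fluorescence in the reporter wells.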
Background: qHTS replaces the single test concentration by a dilution series.
Turning to `Clc1ccc(C(c2ccc(Cl)cc2)C(Cl)(Cl)Cl)cc1`, the Potency result is “inactive”.
With `NNC(=O)c1ccccc1` the entry was “inactive”; with `Clc1ccc(CSC(Cn2ccnc2)c2ccc(Cl)cc2Cl)cc1` (centres undefined), “inactive”; with `ClC(Cl)=C(Cl)Cl`, “inactive”.
On to `CC(=O)O[C@H]1CC[C@@]2(C)C(=CC[C@@H]3[C@@H]2CC[C@]2(C)C(=O)CC[C@@H]32)C1`, for which the Potency entry is “inactive”.
With `ClC1=C(Cl)C2(Cl)C3C(Cl)C=CC3C1(Cl)C2(Cl)Cl` (centres undefined) the entry was “inactive”; with `C[C@]12CC[C@@H]3c4ccc(OC(=O)N(CCCl)CCCl)cc4CC[C@H]3[C@@H]1CC[C@@H]2O`, “inactive”; with `CC(C)CC(C)N` (centres undefined), “inactive”.
On to `N#CCCSCCC#N`, for which the Potency entry is “inactive”.
In the case of `C[C@H]1CC[C@@H]2[C@@H](C)[C@H]3[C@H](C[C@H]4[C@@H]5CC=C6CC(O[C@@H]7O[C@H](CO)[C@H](O)[C@H](O[C@@H]8O[C@H](CO)[C@@H](O)[C@H](O)[C@H]8O)[C@H]7O[C@H]7O[C@@H](C)[C@H](O)[C@@H](O)[C@H]7O)CC[C@]6(C)[C@H]5CC[C@]34C)N2C1` (some centres undefined), the Potency result is “inactive”.
In the case of `Clc1ccc(C(Cl)(Cl)Cl)c(Cl)c1`, the Potency entry is “inactive”.
Regarding `CCOC(=O)CC(=O)CCl`, the Potency result is “inactive”.
Turning to `CN(C)CCc1c[nH]c2ccc(O)cc12`, the Potency result was “inactive”.
Turning to `CC(C)OC(=O)C(O)(c1ccc(Cl)cc1)c1ccc(Cl)cc1`, the Potency entry was “inactive”.
